# Calls of active or inactive are those of the source. Calls come from the whole dose curve.
# Experiment: qHTS assay to identify small molecule agonists of the sonic hedgehog signaling (Shh) pathway (AID 1259368);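 note: NIH/3T3-derived 3T3Gli1-Luc cells carrying a stable Gli1-driven firefly luciferase reporter; nearly all actives have a fitted effect of over 15% in size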
# Conditions: NIH/3T3 Gli1-Luc reporter, luciferase, 24 h; series mostly up to 92.4 µM; activity change: at the top concentration
# Text: National Center for Advancing Translational Sciences [NCATS]
# NIH Chemical Genomics Center [NCGC]
# U.S. Environmental Protection Agency [EPA]
# National Institutes of Environmental Health Sciences [NIEHS]
# National Toxicology Program [NTP]
# The sonic hedgehog (Shh) pathway is essential for normal embryonic development. Dysregulation of the Shh pathway can cause severe developmental defects in organs. Therefore chemicals that interfere with the pathway are potential developmental toxicants. A cell line designated 3T3Gli1-Luc (DMB/OARSA/CFSAN/FDA, Laurel, MD), a NIH/3T3 derived clone containing stably integrated Gli1-Luc reporter is used to detect chemical interference of the Shh pathway, by changes in the expression of the firefly Luc gene under the control of the Gli1 transcriptional response element. This cell line was used to screen Tox21 libraries for identifying and prioritizing the potential developmental toxicants that interfere Shh pathway.
# 3T3 Gli1-Luc cells were dispensed at 2,000 per well in 5uL of culture medium into white solid bottom 1536-well plates (Greiner Bio-One, Monroe, NC) using a Multidrop Combi (Thermo Scientific, Waltham, MA) dispenser. The assay plates were incubated at 37 C and 5% CO2 for 4hr, and then 23nL of compounds dissolved in DMSO and positive control were transferred using a Pintool station (Wako, San Diego, CA). The assay plates were incubated at 37C and 5% CO2 for 24hr. For luciferase read, 4uL of Amplite Luciferase reporter gene assay reagent (AAT Bioquest, Inc. Sunnyvale, CA) was added to each well of the assay plates using Flying Reagent Dispenser (FRD, Aurora Discovery, San Diego, CA) and incubated at room temperature for 30min. The luminescence signal was measured using a ViewLux plate reader (Perkin Elmer, Shelton, CT).
# % is set by controls: 0 for no effect and ±100 for the full control effect.
row,SMILES,activity change
1,C1CCOC1,-1.55% (inactive)
2,C[C@]12CCC(=O)C=C1CC[C@@H]1[C@@H]2CC[C@@]2(C)[C@H]1CC[C@]2(O)C(=O)CO,"-0.023% [at 42.5 µM, stronger effect = higher value] (inactive)"
3,CN(C)C(=O)NC1(c2ccccc2)CCN(CCC[C@]2(c3ccc(Cl)c(Cl)c3)CCCN(C(=O)c3ccccc3)C2)CC1,"-5.82% [at 18.9 µM, stronger effect = higher value] (inactive)"
4,CCN(CC)CC1CCCCN1CC(=O)N1c2ccccc2C(=O)Nc2cccnc21 (stereo not given),"-0.254% [at 42.5 µM, stronger effect = higher value] (inactive)"
5,CCCCCCCCCC/C=C/C#N,-0.0464% (inactive)
6,CCCOc1ccc2c(c1)CC[C@@H]1[C@@H]2CC[C@]2(C)C(OC)CC[C@@H]12 (stereo not given in full),"0.527% [at 42.5 µM, stronger effect = higher value] (inactive)"
7,CC(C)C[C@H](NC(=O)OCC1c2ccccc2-c2ccccc21)C(=O)O,4.19% (inactive)
8,CN1CCN(c2c(F)cc3c(=O)c(C(=O)O)cn4c3c2SCC4)CC1,"-1.19% [at 42.5 µM, stronger effect = higher value] (inactive)"
9,CN1CCN(N)CC1,"-0.149% [at 42.5 µM, stronger effect = higher value] (inactive)"
10,NC/C=C/C(=O)O,"0.343% [at 42.5 µM, stronger effect = higher value] (inactive)"
11,CCCCC1CCC(=O)O1 (stereo not given),-0.147% (inactive)
12,Cc1cn([C@@H]2O[C@H](CO)[C@@H](O)[C@@H]2F)c(=O)[nH]c1=O,"-0.787% [at 42.5 µM, stronger effect = higher value] (inactive)"
13,CCc1nnc(NS(=O)(=O)c2ccc(N)cc2)s1,"0.0309% [at 42.5 µM, stronger effect = higher value] (inactive)"
14,Cn1cnc2c(F)c(Nc3ccc(Br)cc3Cl)c(C(=O)NOCCO)cc21,"-4.36% [at 42.5 µM, stronger effect = higher value] (inactive)"
15,ICCc1ccccc1,-2.02% (inactive)
16,Cc1c[nH]c(=S)[nH]c1=O,-1.98% (inactive)
17,C[C@@H]1CN(c2c(F)c(F)c3c(=O)c(C(=O)O)cn(C4CC4)c3c2F)C[C@H](C)N1,"3.53% [at 18.9 µM, stronger effect = higher value] (inactive)"
18,C[C@@H](N)C(=O)O,"0.0244% [at 42.5 µM, stronger effect = higher value] (inactive)"
19,C=CC(C)(O)CC/C=C(\C)CCC=C(C)C (stereo not given),0.339% (inactive)
20,CCC(=O)O[C@]1(C(=O)SCF)[C@H](C)C[C@H]2[C@@H]3C[C@H](F)C4=CC(=O)C=C[C@]4(C)[C@@]3(F)[C@@H](O)C[C@@]21C,"-0.682% [at 42.5 µM, stronger effect = higher value] (inactive)"

row,SMILES,activity change
1,CCCCc1ccc2nc(NC(=O)OC)[nH]c2c1,"8.1% [at 42.5 µM, stronger effect = higher value] (inactive)"
2,O=C1Nc2ccc([N+](=O)[O-])cc2C1=O,0.11% (inactive)
3,Cc1nc(-c2ccccn2)ncc1C(=O)Nn1cc(C)c2cc(F)ccc21,1.7% (inactive)
4,CCCCC(=O)O[C@]1(C(=O)CO)[C@H](C)C[C@H]2[C@@H]3CCC4=CC(=O)C=C[C@]4(C)[C@@]3(F)[C@@H](O)C[C@@]21C,"0.116% [at 42.5 µM, stronger effect = higher value] (inactive)"
5,CCOc1ccc(NS(=O)(=O)c2ccc(N)cc2)nn1,"-0.634% [at 42.5 µM, stronger effect = higher value] (inactive)"
6,CO[C@@]1(NC(=O)CSCC#N)C(=O)N2C(C(=O)O)=C(CSc3nnnn3C)CS[C@@H]21,"0.847% [at 42.5 µM, stronger effect = higher value] (inactive)"
7,CC1CN(c2ccccc2)NC1=O (stereo not given),0.001% (inactive)
8,Cc1cc2nc(N)sc2cc1C,6.33% (inactive)
9,O=C1CCCCC1C1CCCCC1 (stereo not given),0.674% (inactive)
10,NCCC(O)(P(=O)(O)O)P(=O)(O)O,"-0.0826% [at 42.5 µM, stronger effect = higher value] (inactive)"
11,O=C1N(c2ccccc2)c2ccccc2C1(Cc1ccncc1)Cc1ccncc1,"-0.0188% [at 42.5 µM, stronger effect = higher value] (inactive)"
12,CCCCNCCCC,-0.17% (inactive)
13,Cc1onc(-c2ccccc2)c1C(=O)Cl,"0.0721% [at 42.5 µM, stronger effect = higher value] (inactive)"
14,CC1=C2[C@H](/C=C(\C)C(=O)O)CC[C@@H](C)[C@H]2CC1,-7.89% (inactive)
15,CNCCC(Oc1ccccc1OC)c1ccccc1 (stereo not given),"-1.58% [at 42.5 µM, stronger effect = higher value] (inactive)"
16,CCCC(CCC)(C(=O)OCC)C(=O)OCC,"0.17% [at 42.5 µM, stronger effect = higher value] (inactive)"
17,CC(C)(C)c1cccc(O)c1,0.161% (inactive)
18,CC(C)(C)c1ccc(OC(=O)c2ccccc2O)cc1,10.6% (inactive)
19,NS(=O)(=O)c1cc(-c2nn[nH]n2)c(NCc2cccs2)cc1Cl,"0.0929% [at 42.5 µM, stronger effect = higher value] (inactive)"
20,CC(CNC1CCCCC1)OC(=O)c1ccccc1 (stereo not given),"-0.0856% [at 42.5 µM, stronger effect = higher value] (inactive)"
